Reference: PubChem BioAssay (NCATS)
Where “and” joins values, the source holds several entries; their conditions need not be identical. Identical values can stand only once. Records with an inconclusive call do not appear. Entries that show only a call come without a potency. Calls of active or inactive are those of the source. Calls follow the shape of the dose curve; as a rule, active = well fitted curve in the direction sought with a large enough effect; inconclusive = small, poorly fitted or top-dose-only effect, or another doubt; inactive = no such curve, though single readings can be large; an effect the other way counts as inactive or inconclusive.

Tests used:
[1] = biological target: Voltage-gated inwardly rectifying potassium channel KCNH2 (Homo sapiens) (UniProt Q12809); test: qHTS Assay for Small Molecule Inhibitors of the Human hERG Channel Activity (AID 588834);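 also: lower thallium flux fluorescence means stronger hERG block; nearly all actives have a fitted effect of over 50% in size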; also: potency is read from the fitted curve at half-maximal effect
In short: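 Step 1: BacMam hERG transduction of U2OS, 4 hrs RT. Step 2: overnight 37 °C, plate 2000 cells/well, 4 hr. Step 3: FluxOR load, compound 10 min, stimulate, read fluorescence.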

[2] = biological target: Luciferin 4-monooxygenase (Photinus pyralis) (UniProt P08659); test: Biochemical firefly luciferase enzyme assay for NPC (AID 624030);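 also: purified P. pyralis luciferase at 10 nM with luciferin and ATP substrate; series mostly up to about 59 µM; nearly all actives have a fitted effect of over 70% in size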
In short: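 Direct inhibition of firefly luciferase enzyme (10 nM final, 50 mM Tris Acetate) assessed by luminescence within 5 minutes. Percent activity scaled between DMSO and PTC124 positive control, with concentration-effect curves classified by fit quality and response.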

[3] = S16 Schwann cell viability assay (CellTiter-Glo assay) (AID 624031); also: nearly all actives have a fitted effect of over 70% in size; also: potency is read from the fitted curve at half-maximal effect
In short: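 Cells were seeded at 500-750 per well in phenol red-free DMEM with 10% FBS and left overnight. Compounds or DMSO were pinned in, incubation ran 24 h at 37 °C/5% CO2, then CellTiter-Glo reagent was added and luminescence measured.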

[4] = S16 Schwann cell PMP22 intronic element firefly luciferase assay (AID 624032); also: nearly all actives have a fitted effect of over 30% in size; also: potency is read from the fitted curve at half-maximal effect
In short: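 Luciferase reporter of PMP22 intronic-element expression in stably transfected S16 rat Schwann cells, read by ONE-Glo luminescence after 24 h compound exposure at 37 C. Activity scaled between DMSO (0%) and positive-control PTC124; concentration-effect curves quality-classified.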

Sequence of Voltage-gated inwardly rectifying potassium channel KCNH2 (Homo sapiens) (Q12809 whole entry, looked up): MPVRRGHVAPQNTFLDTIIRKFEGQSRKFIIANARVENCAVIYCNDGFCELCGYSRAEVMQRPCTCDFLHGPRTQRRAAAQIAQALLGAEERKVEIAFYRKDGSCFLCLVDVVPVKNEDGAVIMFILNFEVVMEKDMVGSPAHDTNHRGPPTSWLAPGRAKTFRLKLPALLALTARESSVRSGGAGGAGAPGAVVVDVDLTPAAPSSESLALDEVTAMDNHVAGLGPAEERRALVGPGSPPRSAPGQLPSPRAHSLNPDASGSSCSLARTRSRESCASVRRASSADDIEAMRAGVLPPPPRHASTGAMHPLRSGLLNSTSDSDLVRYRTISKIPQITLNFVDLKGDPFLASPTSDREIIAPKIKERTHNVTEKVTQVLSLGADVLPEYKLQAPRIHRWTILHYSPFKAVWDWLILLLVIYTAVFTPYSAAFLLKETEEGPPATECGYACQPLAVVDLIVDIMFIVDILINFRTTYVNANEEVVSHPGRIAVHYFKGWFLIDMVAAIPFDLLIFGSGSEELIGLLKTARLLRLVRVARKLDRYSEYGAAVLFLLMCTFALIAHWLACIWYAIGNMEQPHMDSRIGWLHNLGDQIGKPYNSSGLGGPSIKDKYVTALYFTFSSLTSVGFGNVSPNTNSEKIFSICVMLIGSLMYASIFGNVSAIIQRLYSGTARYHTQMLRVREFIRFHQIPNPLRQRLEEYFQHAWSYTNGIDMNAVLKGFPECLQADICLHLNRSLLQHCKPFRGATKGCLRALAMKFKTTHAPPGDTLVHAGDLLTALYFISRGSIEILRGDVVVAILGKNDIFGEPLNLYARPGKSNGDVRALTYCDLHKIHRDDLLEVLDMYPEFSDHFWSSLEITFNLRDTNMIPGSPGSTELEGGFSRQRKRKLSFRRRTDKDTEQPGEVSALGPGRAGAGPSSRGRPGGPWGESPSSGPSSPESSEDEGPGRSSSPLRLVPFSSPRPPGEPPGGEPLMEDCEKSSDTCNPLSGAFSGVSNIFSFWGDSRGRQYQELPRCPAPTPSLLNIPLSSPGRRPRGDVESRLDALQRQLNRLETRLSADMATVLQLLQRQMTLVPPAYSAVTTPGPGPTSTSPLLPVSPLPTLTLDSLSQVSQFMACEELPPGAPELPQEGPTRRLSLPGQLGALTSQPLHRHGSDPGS
Sequence of Luciferin 4-monooxygenase (Photinus pyralis) (P08659 whole entry, looked up): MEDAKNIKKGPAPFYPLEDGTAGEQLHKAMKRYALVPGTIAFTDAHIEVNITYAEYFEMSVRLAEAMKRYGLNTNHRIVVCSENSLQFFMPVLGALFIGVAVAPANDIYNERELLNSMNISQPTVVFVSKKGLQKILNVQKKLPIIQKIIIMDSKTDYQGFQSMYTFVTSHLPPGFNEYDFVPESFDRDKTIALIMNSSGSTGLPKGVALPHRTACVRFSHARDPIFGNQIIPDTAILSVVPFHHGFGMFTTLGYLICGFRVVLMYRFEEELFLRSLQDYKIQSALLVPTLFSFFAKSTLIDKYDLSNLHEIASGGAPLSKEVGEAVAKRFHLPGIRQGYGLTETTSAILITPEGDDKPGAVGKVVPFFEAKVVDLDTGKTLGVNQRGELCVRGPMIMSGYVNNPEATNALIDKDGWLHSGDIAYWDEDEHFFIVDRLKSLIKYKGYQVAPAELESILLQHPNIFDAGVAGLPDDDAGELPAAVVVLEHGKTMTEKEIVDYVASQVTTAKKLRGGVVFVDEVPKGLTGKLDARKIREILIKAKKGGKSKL

| Compound | Potency [1] | Potency [2] | Potency [3] | Potency [4] |
| --- | --- | --- | --- | --- |
| Cc1ccnc(NS(=O)(=O)c2ccc(N)cc2)n1 | inactive | inactive | inactive | inactive |
| Cc1cccn2c(=O)c(-c3nnn[nH]3)cnc12 | inactive | inactive | inactive | inactive |
| C[C@@H]1CN(CCCn2c3ccccc3c3ccccc32)C[C@H](C)N1 | 10 µM (active) | inactive | 32.2 µM (active) | 36.1 µM (active) |
| CC(=O)N(O)CCCCCNC(=O)CCC(=O)N(O)CCCCCNC(=O)CCC(=O)N(O)CCCCCN | inactive | inactive | inactive | inactive |
| CCCn1c(=O)[nH]c(=O)c2[nH]cnc21 | inactive | inactive | inactive | inactive |
| C[N+]1(CCCCC[N+]2(C)CCCC2)CCCC1 | inactive | inactive | inactive | inactive |
| c1ccc(-c2ccc(C(c3ccccc3)n3ccnc3)cc2)cc1 (configuration not stated) | 12.6 µM (active) | inactive | inactive | inactive |
| COCc1c(C(C)C)nc(C(C)C)c(/C=C/[C@@H](O)C[C@@H](O)CC(=O)O)c1-c1ccc(F)cc1 | inactive | inactive | inactive | 4.55 µM (active) |
| Cc1c(C)n(CCN(C)C)c2ccc(C(=O)OCCN(C)C)cc12 | inactive | inactive | inactive | 32.2 µM (active) |
| O=C(COc1ccc(Cl)cc1)N1CCN(Cc2ccc3c(c2)OCO3)CC1 | 15.8 µM (active) | inactive | inactive | inactive |
| CN1C2CCC1CC(OC(=O)c1c[nH]c3ccccc13)C2 (configuration not stated) | 11.2 µM (active) and 5.62 µM (active) | inactive | inactive | inactive |
| CC(C)(CO)[C@@H](O)C(=O)NCCCO | inactive | inactive | inactive | inactive |
| CCN1CCCC1=O | inactive | inactive | inactive | inactive |
| CCCCCC=CCC=CCCCCCCCC(=O)OCC | inactive | inactive | inactive | inactive |
| O=C(CCCN1CCC(O)(c2ccc(Br)cc2)CC1)c1ccc(F)cc1 | 0.126 µM (active) | inactive | inactive | inactive |
| C[C@]12CCC(=O)C=C1CC[C@H]1[C@@H]3CC[C@](O)(C(=O)CO)[C@@]3(C)C[C@H](O)[C@@]12F | inactive | inactive | inactive | inactive |
| CCCCC1=NC2(CCCC2)C(=O)N1Cc1ccc(-c2ccccc2-c2nn[nH]n2)cc1 | inactive | inactive | inactive | inactive |
| CCN(CC)C(=O)N1CCN(C)CC1 | inactive | inactive | inactive | inactive |
| CN1CCN(C(c2ccccc2)c2ccccc2)CC1 | inactive | inactive | inactive | inactive |
| CCCCCCCCCCCCCCCCOP(=O)([O-])OCC[N+](C)(C)C | inactive | inactive | inactive | inactive |
| CCCCOc1cc(C(=O)NCCN(CC)CC)c2ccccc2n1 | 4.47 µM (active) | inactive | inactive | inactive |
| Cc1cc(O)c(C(C)C)cc1Cl | inactive | inactive | inactive | inactive |
| COc1ccc(CN2CCN(C(c3ccc(F)cc3)c3ccc(F)cc3)CC2)c(OC)c1OC | 1.12 µM (active) | inactive | 28.7 µM (active) | 10.2 µM (active) |
| CCOC(=O)c1cccc(N)c1 | inactive | inactive | inactive | inactive |
| CN=C(NC#N)NCCSCc1csc(N=C(N)N)n1 | inactive | inactive | inactive | inactive |
| O=C(Nc1ccc(Oc2ccc(Cl)cc2)c(Cl)c1)c1cc(I)cc(I)c1O | inactive | – | inactive | – |
| C[C@@H](CN(C)C)CN1c2ccccc2Sc2ccccc21 | 6.31 µM (active) | inactive | – | inactive |
| N[C@H](CO)C(=O)O | inactive | inactive | inactive | inactive |
| CCN1CCN(c2cc3c(cc2F)c(=O)c(C(=O)O)cn3C2CC2)CC1 | inactive | inactive | inactive | inactive |
| CC1(C)CCC(NC(=O)[C@@H](N)CCC(=O)O)CC1 | inactive | inactive | inactive | inactive |
